The record followed here is publication PMC4336329 (PLoS ONE, 2015).

The campaign covered roughly 310,000 compounds. About 14,000 (4.5%) showed an effect of 50% or more. The effect is printed as a negative number. Many of the other results were omitted from the sample, so strong results are more common in it than they were.
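Note: peak tail current of the secondary pulse compared with the same well before compound.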

human ether-à-go-go-related gene (hERG) potassium channel, sequence (Q12809 whole entry, looked up): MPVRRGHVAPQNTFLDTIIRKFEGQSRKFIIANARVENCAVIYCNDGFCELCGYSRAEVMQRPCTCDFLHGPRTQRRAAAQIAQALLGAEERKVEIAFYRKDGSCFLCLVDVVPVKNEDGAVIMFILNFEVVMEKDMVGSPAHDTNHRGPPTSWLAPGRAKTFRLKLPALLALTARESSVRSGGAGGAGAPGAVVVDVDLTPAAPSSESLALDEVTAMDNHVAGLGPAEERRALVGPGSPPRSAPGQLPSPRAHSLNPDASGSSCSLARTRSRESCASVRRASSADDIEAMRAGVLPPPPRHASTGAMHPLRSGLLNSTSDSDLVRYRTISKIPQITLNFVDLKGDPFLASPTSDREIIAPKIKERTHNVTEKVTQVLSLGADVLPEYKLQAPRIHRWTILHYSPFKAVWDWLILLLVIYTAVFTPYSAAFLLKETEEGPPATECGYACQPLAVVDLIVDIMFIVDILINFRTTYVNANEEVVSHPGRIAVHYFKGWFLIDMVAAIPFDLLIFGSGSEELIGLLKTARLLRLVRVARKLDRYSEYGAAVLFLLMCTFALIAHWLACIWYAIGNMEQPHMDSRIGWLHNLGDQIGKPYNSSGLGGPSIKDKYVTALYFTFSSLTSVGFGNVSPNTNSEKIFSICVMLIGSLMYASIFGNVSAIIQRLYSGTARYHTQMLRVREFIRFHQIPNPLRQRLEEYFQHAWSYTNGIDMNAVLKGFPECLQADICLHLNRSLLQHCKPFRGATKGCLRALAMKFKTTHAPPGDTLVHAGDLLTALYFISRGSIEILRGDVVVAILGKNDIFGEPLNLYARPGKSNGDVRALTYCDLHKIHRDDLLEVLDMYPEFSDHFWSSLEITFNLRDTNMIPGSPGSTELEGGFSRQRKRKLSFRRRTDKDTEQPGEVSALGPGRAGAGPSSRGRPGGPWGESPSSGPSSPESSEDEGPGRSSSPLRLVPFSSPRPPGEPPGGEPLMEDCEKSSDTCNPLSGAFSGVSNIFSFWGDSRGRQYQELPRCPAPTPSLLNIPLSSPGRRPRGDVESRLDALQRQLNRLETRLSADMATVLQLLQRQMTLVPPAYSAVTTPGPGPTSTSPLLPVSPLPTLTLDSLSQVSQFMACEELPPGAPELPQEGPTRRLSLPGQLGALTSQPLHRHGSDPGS

This assay concerns the target human ether-à-go-go-related gene (hERG) potassium channel (human, UniProt Q12809). Description: primary screen, population patch clamp on CHO cells stably expressing hERG; higher = less effect of the substance.
`COc1ccc(CC2(CO)CCN(Cc3ccncc3)CC2)cc1`: the “hERG current change (%, negative = inhibition) at 10uM” value is -21.2%.

In the case of `CC(C)c1cc(NCCCN2CCOCC2)n2c(nc3ccccc32)c1C#N`, the “hERG current change (%, negative = inhibition) at 10uM” value is -79.9%.

For `O=c1cc(CN2CCN(S(=O)(=O)c3ccc4ccccc4c3)CC2)nc2sccn12`, the “hERG current change (%, negative = inhibition) at 10uM” value is given as -25.2%.

`COc1ccccc1NC(=O)CSc1nc2sc(C)c(C)c2c(=O)n1C`: the “hERG current change (%, negative = inhibition) at 10uM” value turned out to be 6.42%.

For `CC(=O)N(C)C1(c2nnnn2CCOC(=O)Nc2cccc3ccccc23)CCCC1`, the “hERG current change (%, negative = inhibition) at 10uM” value is listed as 0.969%.

Turning to `COc1ccc(-c2nc(CSCC(=O)N3CCC(C(N)=O)CC3)c(C)o2)cc1OC`, the “hERG current change (%, negative = inhibition) at 10uM” value was -0.184%.

For the molecule `CC(Cc1ccccc1)NCC(=O)Nc1cc(N(C)C)nc2ccccc12.O=C(O)C(=O)O` (stereo not shown), the “hERG current change (%, negative = inhibition) at 10uM” value is reported as -77.1%.

As for `COc1ccc(F)c(-c2nc(CN3CCN(C(=O)c4ccco4)CC3)c(C)o2)c1`, the “hERG current change (%, negative = inhibition) at 10uM” value is recorded as -35.9%.

Regarding `Cc1nc(Nc2ccc3c(c2)OCCO3)c2oc3ccccc3c2n1`, the “hERG current change (%, negative = inhibition) at 10uM” value is -5.62%.

As for `O=C(NCc1cccnc1)c1cccn2c(=O)c3sccc3nc12`, the “hERG current change (%, negative = inhibition) at 10uM” value is recorded as -63.2%.

As for `CCOc1ccc2[nH]c3c(NCCN(C)C)ncnc3c2c1`, the “hERG current change (%, negative = inhibition) at 10uM” value worked out at -19%.

`Cn1cc(C(=O)c2ccc(Cl)cc2)cc1-c1nc2ccccc2n1C`: the “hERG current change (%, negative = inhibition) at 10uM” value stood at -47.9%.

For the molecule `Cc1ccc(S(=O)(=O)N2CCN(C)CC2)cc1C(=O)NC1CCCCC1`, the “hERG current change (%, negative = inhibition) at 10uM” value is given as -19.5%.

Turning to `CCO[C@H]1c2c(ccc3ccc(=O)oc23)OC(C)(C)[C@@H]1O`, the “hERG current change (%, negative = inhibition) at 10uM” value is recorded as 20.9%.

In the case of `CC1=C(C(=O)Nc2ccccn2)C(c2ccccc2)n2ncnc2N1` (stereo not shown), the “hERG current change (%, negative = inhibition) at 10uM” value is reported as 13.7%.

Regarding `CN(C)CCCNC(=O)c1cc(C(=O)c2ccc(F)cc2)c[nH]1`, the “hERG current change (%, negative = inhibition) at 10uM” value is -68.5%.

Take `COc1cccc2c(N/N=C/c3ccc(O)c(O)c3)cc(C)nc12`: the “hERG current change (%, negative = inhibition) at 10uM” value is listed as 18.9%.

As to `c1ccc(C2CN3CCC2CC3)cc1` (stereo not shown), the “hERG current change (%, negative = inhibition) at 10uM” value is recorded as -5.74%.

As to `COc1ccc(CN2CCN(C(=O)CCC(=O)Nc3nnc(C4CCCCC4)s3)CC2)cc1F`, the “hERG current change (%, negative = inhibition) at 10uM” value is reported as -50.2%.

With `Cc1c(NC(=S)NC(=O)c2ccccc2Cl)c(=O)n(-c2ccccc2)n1C`, the “hERG current change (%, negative = inhibition) at 10uM” value amounted to 33.4%.

Regarding `COc1ccc(CN2CCC(N(CCc3ccccc3)Cc3ccccc3)CC2)c(OC)c1.O=C(O)C(=O)O`, the “hERG current change (%, negative = inhibition) at 10uM” value is -74.5%.

Consider `Cc1ccccc1NC(=O)C(Cc1ccccc1)n1cccc1` (stereo not shown), for which the “hERG current change (%, negative = inhibition) at 10uM” value is on record as -0.159%.

For the molecule `CCN(C(=O)CSc1nc2ccccc2n1CC)C1CCS(=O)(=O)C1` (stereo not shown), the “hERG current change (%, negative = inhibition) at 10uM” value is recorded as 0.264%.

In the case of `CCCN1CCC(=O)N([C@H](CSc2ccc(Br)cc2)c2ccccc2)CC1`, the “hERG current change (%, negative = inhibition) at 10uM” value is listed as -76.2%.

Regarding `CCOC(=O)CSc1nnc(NC(=O)c2cc([N+](=O)[O-])cc([N+](=O)[O-])c2)s1`, the “hERG current change (%, negative = inhibition) at 10uM” value is -8.83%.

`O=C(CCC1CCCCC1)NCCN1C2=NC[C@H](Cc3ccccc3)N2C[C@H]1Cc1ccc(O)cc1`: the “hERG current change (%, negative = inhibition) at 10uM” value is -42%.

For the molecule `COc1ccc(CCN(C)Cc2ccc(OCc3ccccc3)c(OC)c2)cc1OC`, the “hERG current change (%, negative = inhibition) at 10uM” value is -74.3%.

With `O=C(O)CCC(=O)N1CCN(c2ncccc2C(F)(F)F)CC1`, the “hERG current change (%, negative = inhibition) at 10uM” value is 9.74%.

For the molecule `CC(C)(C)NC(=O)CSC(=Nc1ccccc1F)NC#N`, the “hERG current change (%, negative = inhibition) at 10uM” value is on record as -0.709%.

Turning to `CCOC(=O)C1CCN(C(=O)COc2ccc(Br)cc2)CC1`, the “hERG current change (%, negative = inhibition) at 10uM” value is -32.1%.

Take `COc1cc2cc(CN(CCc3ccccc3C)C(=S)NCCCN3CCOCC3)c(=O)[nH]c2cc1OC`: the “hERG current change (%, negative = inhibition) at 10uM” value came out at -38.4%.

`CCOCCCn1c(SCC(=O)Nc2ccccc2)nc2ccccc2c1=O`: the “hERG current change (%, negative = inhibition) at 10uM” value was determined as -29.4%.

As for `COc1cccc(-c2cc(C(=O)Nc3ccccc3)c3ccccc3n2)c1`, the “hERG current change (%, negative = inhibition) at 10uM” value is listed as 8.07%.

On to `O=C1CS/C(=N\c2ccccn2)N1C1CCCCC1`, for which the “hERG current change (%, negative = inhibition) at 10uM” value is 13.7%.

As for `N#CC(C#N)=Cc1ccc(N2CCCC2)cc1`, the “hERG current change (%, negative = inhibition) at 10uM” value is recorded as 4.17%.

Take `O=C(O)Cc1sc(Nc2ccc(F)cc2)nc1-c1cccs1`: the “hERG current change (%, negative = inhibition) at 10uM” value is 15.3%.

`CN(Cc1cnccn1)Cc1c(C(=O)N2CCc3ccccc3C2)nc2ccc(Cl)cn12`: the “hERG current change (%, negative = inhibition) at 10uM” value was -23.4%.

In the case of `O=C(CN1C(=O)S/C(=C\c2ccccc2F)C1=O)NCCCn1ccnc1`, the “hERG current change (%, negative = inhibition) at 10uM” value is on record as -9.34%.

With `Cc1cc(C)nc(NC(=O)CSc2nc3ccccc3s2)n1`, the “hERG current change (%, negative = inhibition) at 10uM” value is given as 2.88%.

`O=C(NCCN1CCOCC1)c1cccc(S(=O)(=O)Nc2ccc(Br)cc2)c1`: the “hERG current change (%, negative = inhibition) at 10uM” value was -20.4%.
